From PubChem
VP16 counter: inhibits Gal4-VP16 luciferase reporter, ROR gamma counter-screen; Drosophila S2 Gal4-VP16 UAS-luciferase, luminescence, 20 h; Potency, µM (highest dose often 53.6 µM), for the others: top-dose activity, negative = inhibition, hits mostly inhibitors; 3.5% of 310,000 active; AID 2546;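 note: Gal4-VP16 expression switched on by copper sulfate through the metallothionein promoter; % is set by controls: 0 for no effect and ±100 for the full control effect; nearly all actives have a fitted effect of over 50% in size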
Integrin act MD: integrin-mediated muscular dystrophy alleviation activation. alpha7betagal myoblasts, beta-gal FDG fluorescence, 48 h. Potency, µM (top dose mostly 38.3 µM), inactives show at the highest dose activation, hits mostly activators. 0.064% of 350,000 active;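 note: 100% = response of the positive control SU9516; nearly all actives have a fitted effect of over 60% in size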
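Alpha7betagal+/- myoblasts (passage 13) were plated 16-24 hr, then exposed to compounds (1:260 dilution of DMSO stock) for 48 hours at 37C. After MPER lysis, β-galactosidase reporter activity was read as FDG fluorescence (ex 480/em 540) after 30 minutes.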
Mito fusion yeast: mitochondrial division inhibition or fusion activation | Potency, µM (doses to about 46.1 µM), for inactives: at the top dose growth rescue (activation), actives largely listed as activators | AID 485298 | 0.23% of 320,000 active | S. cerevisiae fusion-defective mutant growth rescue, CellTiterGlo 48 h; note: % of control where 0% means no effect; nearly all actives have a fitted effect of over 45% in size
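Growth-rescue viability read-out: after 48 h at the non-permissive 37C in glycerol/ethanol YPEG, yeast mitochondrial fusion mutants are measured by CellTiterGlo luminescence; compounds (23 nl pinned per well) restoring growth score as division inhibitors or fusion activators.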
RORgamma inh: inhibitors of mouse ROR gamma transcriptional activity; AID 2551; Drosophila S2 Gal4-RORgamma UAS-luciferase reporter, 20 h; 5.4% of 310,000 active; Potency, µM (highest dose often 53.6 µM), for the others: top-dose activity change, negative = inhibition, actives largely listed as inhibitors; note: % is set by controls: 0 for no effect and ±100 for the full control effect; nearly all actives have a fitted effect of over 60% in size
Target sequence (P51450 whole entry, looked up, the tested form may be a part): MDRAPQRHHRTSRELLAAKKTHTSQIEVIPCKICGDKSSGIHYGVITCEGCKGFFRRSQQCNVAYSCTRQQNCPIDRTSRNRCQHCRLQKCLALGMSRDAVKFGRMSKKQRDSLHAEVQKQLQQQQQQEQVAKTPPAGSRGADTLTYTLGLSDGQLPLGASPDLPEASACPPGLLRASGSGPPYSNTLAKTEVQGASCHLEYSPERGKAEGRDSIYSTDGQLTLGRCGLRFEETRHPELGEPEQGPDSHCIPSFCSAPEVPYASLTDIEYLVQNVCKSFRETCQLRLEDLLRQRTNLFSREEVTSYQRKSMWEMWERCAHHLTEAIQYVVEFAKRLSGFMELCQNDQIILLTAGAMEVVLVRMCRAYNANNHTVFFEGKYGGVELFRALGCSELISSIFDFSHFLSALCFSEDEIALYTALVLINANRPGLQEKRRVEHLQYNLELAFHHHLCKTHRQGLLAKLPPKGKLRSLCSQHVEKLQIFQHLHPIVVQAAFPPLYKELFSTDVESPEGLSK
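Schneider cells (Drosophila), stable Gal4 DBD–ROR gamma + UAS-luc; 1 hr cmpd preincubation; Cu2+ induction 700 uM final; 20 hr ambient; luminescence.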
uPA generation: blocks generation of uPA at the cell surface. 0.31% of 330,000 active. cell surface uPA generation assay, qHTS. Potency, µM (top dose mostly 38.3 µM), inactives show top-dose activity change, negative = inhibition, actives largely listed as inhibitors; active = well fitted inhibition curve with a large enough effect; inconclusive = small, poorly fitted or top-dose-only effect; inactive = no such curve, though single readings can be large or run the other way; tested in mouse RAW 264.7 cells; note: % is set by controls: 0 for no effect and ±100 for the full control effect; nearly all actives have a fitted effect of over 55% in size
BCR signal inh: blocks chronic active B-cell receptor signaling. ABC-DLBCL IkBa-CBG/CBR reporter, luminescence ratio, 4 h. Potency, µM (series often up to 46.1 µM), for inactives: top-dose activity change, negative = inhibition, hits mostly inhibitors. 0.05% of 340,000 active; active = well fitted inhibition curve with a large enough effect in the signal ratio, with a control signal flat, not every such curve was filed as active; inconclusive = small, poorly fitted or top-dose-only effect, or effect the other way, or a change in a side signal; the % refers to the signal ratio;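 note: plate controls were basal doxycycline-induced cells for no effect and cells given 10 µM MG132 for full effect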
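TMD8 human ABC-DLBCL cells with doxycycline-inducible IκBα–green luciferase fusion and unfused red luciferase, in 0.5% FBS medium; compounds up to 46 uM, 4 h at 37C. Green/red luminescence ratio, filter-overlap corrected, fitted to concentration-response curves.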
* hit, by the source's call; ? = inconclusive; . = no result shown; [ ] = dose if it differs, or a comment. Sampled rows, rich in hits. Any-hit rate of the full collection: about 5.5%. Unless noted, calls come from the whole dose curve; as a rule, active = well fitted curve in the direction sought with a large enough effect; inconclusive = small, poorly fitted or top-dose-only effect, or another doubt; inactive = no such curve, though single readings can be large; an effect the other way counts as inactive or inconclusive. Potency is the fitted concentration of half-maximal effect.

SMILES | VP16 counter | Integrin act MD | Mito fusion yeast | RORgamma inh | uPA generation | BCR signal inh
COCCCn1[nH]c2c3c(ccc2c1=O)C(=O)c1ccccc1C3=O | ? | -21% | -1% | 16µM* | -11% | ?
Cc1ccc(-n2cccc2C(=S)N=P(N(C)C)(N(C)C)N(C)C)cc1 | 6.3µM* | -54% | -1% | 2.2µM* | -10% | 8%
CC[C@H](C)[C@H](NC(=O)[C@H](CO)NC(=O)[C@H](C)NC(=O)[C@H](C)NC(=O)[C@H](CCC(N)=O)NC(=O)[C@H](CCCCN)NC(=O)[C@H](CCCN=C(N)N)NC(=O)[C@@H](N)CS)C(=O)N[C@@H](CCCCN)C(=O)N[C@H](C(=O)N[C@@H](C)C(=O)N[C@H](C(=O)N[C@@H](CO)C(=O)O)C(C)C)C(C)C | -3% | . | . | 1% | . | .
Cc1ccsc1C(=O)NNC(=O)CCN1CCN(c2ccccc2)CC1 | . | 2% | 2% | . | 5% | ?
O=C(c1ccccc1)c1ccc(Cn2cc(-c3ccccc3)nn2)cc1 | 10µM* | -23% | -22% | ? | ? | 10%
COc1ccc(S(=O)(=O)N(C)c2ccc(C(=O)NCc3ccco3)cc2)cc1OC | 5% | -20% | 1% | 44% | -10% | ?
CC(C)C[C@@H](CC(=O)N[C@H](CC(=O)N[C@@H]1CCNC[C@H]1C(=O)N[C@H](CC(=O)N[C@@H](CCC(=O)O)CC(=O)O)Cc1c[nH]c2ccccc12)C(C)C)NC(=O)[C@@H]1CCCC[C@H]1N | 1% | . | . | 5% | . | .
NC(=S)N/N=C1\CC(c2ccc3c(c2)OCCCO3)Oc2ccc(F)cc21 (stereo not given) | 0.56µM* | 14% | -5% | -5% | -3% | 18µM*
C=CCn1c(-c2ccc(Cl)cc2)c[nH]c1=S | 2.8µM* | 14% | 2% | 2µM* | -1% | ?
CC(C)(C)OC(=O)N1CCNc2ccccc2C1 | ? | -10% | 9% | 4µM* | 12% | 9%
COCc1cc(C)nc(OCC(=O)N/N=C/c2ccccc2O)c1C#N | -7% | -24% | 5% | 16µM* | 3% | -2%
Cc1ccc(CC(=O)O/N=C(\N)Cc2ccc([N+](=O)[O-])cc2)cc1 | ? | 19% | 7% | 0% | -6% | 0%
O=C(Nc1ccc(C(=O)Nc2ccc(C(=O)Nc3ccc(S(=O)(=O)O)c4cc(S(=O)(=O)O)cc(S(=O)(=O)O)c34)cc2)cc1)Nc1ccc(C(=O)Nc2ccc(C(=O)Nc3ccc(S(=O)(=O)O)c4cc(S(=O)(=O)O)cc(S(=O)(=O)O)c34)cc2)cc1 | -1% | . | . | 13% | . | .
CCN1CCN(Cc2ccc(NC(=O)Nc3ccccc3Cl)cc2)CC1 | -6% | -12% | 0% | -38% | 10µM* | -1%
COc1cc(/C=C/c2ccc(O)cc2)cc(OC)c1 | ? | 0% | 7% | ? | -64% | 13µM*
CCNC(=S)NNC(=O)c1csc(CC)c1 | -23% | 18% | -3% | 4.5µM* | 3% | 4%
CC(C)(C)c1ccc(OCCC(=O)OCC(=O)N2c3ccccc3NC(=O)C2(C)C)cc1 | . | 0% | 26% | . | -11% | -2%
CCCC1=NN(C(=O)Cc2ccc(OC)c(OC)c2)C(O)(C(F)(F)F)C1 (stereo not given) | -19% | 2% | 2% | ? | 5% | 0%
CCN(CC1COc2ccccc2O1)C(=S)NC1CC2CCC1C2 (stereo not given) | ? | ? | 11% | 8.9µM* | -12% | ?
O=C(O)c1[nH]c2ccccc2c1NS(=O)(=O)c1ccc(F)cc1 | 15% | ? | 35µM* | 3% | ? | 13%
O=C(CCS(=O)(=O)c1ccc(Cl)cc1)N1CCCc2ccccc21 | . | 20% | . | . | 3% | .
CCOc1ccc(N2C(=O)CC(Sc3nnnn3-c3ccccc3)C2=O)cc1 (stereo not given) | ? | -70% | 3% | 4µM* | -5% | ?
Cc1ccc(S(=O)(=O)N2CCN(c3ncnc4sccc34)CC2)cc1 | 5µM* | -23% | 5% | ? | ? | -12%
FC(F)(F)c1cccc(NC(=S)NCc2ccccn2)c1 | 7.1µM* | -13% | -10% | 3.5µM* | 7% | 0%
Cc1ccc(-c2nnc(N3CCC(C)CC3)c3ccccc23)cc1 | ? | -46% | -4% | ? | ? | -1%
SMILES | VP16 counter | Integrin act MD | Mito fusion yeast | RORgamma inh | uPA generation | BCR signal inh
CCOC(=O)c1c(NC(=O)/C=C\C(=O)O)sc(C)c1-c1ccccc1 | 26% | -1% | 4% | ? | -5% | ?
CCc1cnc2c(c1SCC(=O)NCc1ccc(F)cc1)c(=O)n(C)c(=O)n2C | . | . | . | . | . | -5%
C1=Nc2ccccc2CN1c1ccccc1 | -10% | 13% | -1% | 5% | -3% | 10%
O=C(Nc1sc2c(c1-c1nc3ccccc3[nH]1)CCCC2)C1CCCC1 | -10% | 13% | 0% | 10µM* | 11% | ?
CCOc1ccccc1NC(=O)CCCN1C(=S)NC(C)(C)CC1C (stereo not given) | ? | -4% | -9% | 14µM* | -2% | -12%
Cn1ncc(Cl)c(Oc2ccccc2)c1=O | -6% | 6%[7.66 µM] | 0% | 7% | . | -10%
C[C@@H]1CC[C@H](O)/C=C/C(=O)O[C@H](C)CC[C@H](O)/C=C/C(=O)O1 | 6.3µM* | -28% | 7% | ? | ? | -5%
CCC(C)(C)C1CCC2(CC1)NC(=S)N(c1ccccc1)N2 (stereo not given) | ? | -4% | -2% | ? | -26% | 9%
Cc1ccc(NC(=S)NCc2ccc3[nH]c4c(c3c2)CCCC4)cc1 | 2.8µM* | 8% | 24% | 7.9µM* | 0% | ?
C/C(=N\NC(=O)c1cccc(N/N=C(\C)c2cc(O)ccc2O)c1)c1cc(O)ccc1O | ? | -23% | 0% | 6.3µM* | -11% | ?
O=C(CSc1nnc(-c2ccccc2F)n1C1CC1)Nc1cccnc1Cl | 40µM* | 2% | -6% | ? | 4% | ?
COc1ccc(S(=O)(=O)N2CCC(C(N)=O)(N3CCCCC3)CC2)cc1 | 0% | 6% | 1% | -10% | 7% | -15%
CC(C)(C)OC(=O)NNC(=S)NCc1ccc(Cl)cc1 | ? | 21% | -9% | 14µM* | 2% | 3%
CCCOC(=O)Nc1nc2ccccc2o1 | ? | 21% | 2% | 14µM* | -2% | -5%
C[C@@H]1CN([C@H](C)CO)C(=O)c2c(c3ccccc3n2C)-c2ccccc2CO[C@H]1CN(C)C(=O)CCC(F)(F)F | . | -36% | . | . | . | .
CC(C)C1N=C(c2ccc3c(c2)OCO3)CC(c2ccccc2O)N1 (stereo not given) | -1% | ? | 3% | -27% | 10µM* | ?
O=c1oc2cc(O)ccc2cc1-c1ccc2c(c1)OCCO2 | -28% | . | . | -17% | . | .
FC(F)Oc1ccc(-c2c[n+]3c(n2-c2ccccc2)CCCCC3)cc1 | -1% | -12% | 5% | 9% | ? | -15%
CC1(C(=O)OCC(=O)Nc2cccc(S(=O)(=O)NC3=NCCCCC3)c2)CC1(Cl)Cl (stereo not given) | 1% | 2% | 0% | 26% | -4% | ?
COc1ccc(C=C2c3ccccc3C(=O)c3ccccc32)cc1O | 11% | . | . | 3% | . | .
COc1ccc(-n2c(CCC(=O)O)ccc2-c2ccccc2)cc1 | 2% | 12% | 4% | 10% | -22% | 12%
CCC1=NN(C(=O)C(=O)NCCc2ccccc2)C(O)(C(F)(F)F)C1 (stereo not given) | 1.8µM* | 16% | 3% | 0.63µM* | 8% | 12%
O=C(Nc1nccs1)c1ccc(F)c(S(=O)(=O)N2CCOCC2)c1 | -24% | 3% | 1% | -29% | -4% | ?
CCOc1ccccc1NC(=S)NC(=O)c1ccco1 | . | 35% | -11% | . | -3% | -5%
